Source: PubChem BioAssay (several laboratories)
ALR inh = human ALR oxidase inhibition via reduced H2O2 | 290,000 tested, 3.8% active | P55789 | inhibition, % (test concentration not listed) | AID 485317 | purified ALR, DTT oxidation, H2O2 HRP-luminol luminescence;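 active = mean replicate inhibition above about 79%, with every replicate also reaching it, limit read from the data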
Target sequence (P55789 whole entry, looked up): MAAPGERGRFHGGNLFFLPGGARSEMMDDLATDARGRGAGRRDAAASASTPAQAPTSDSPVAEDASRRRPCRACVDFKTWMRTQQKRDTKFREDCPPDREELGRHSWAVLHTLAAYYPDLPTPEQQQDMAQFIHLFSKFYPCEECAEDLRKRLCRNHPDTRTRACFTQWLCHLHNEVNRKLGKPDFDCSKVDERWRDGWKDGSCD
APOBEC3A inh = blocks human APOBEC3A ssDNA deamination | inhibition, % at 20 µM | 330,000 tested, 0.41% active | recombinant A3A, FAM/TAMRA ssDNA deamination fluorescence;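 active = at least 40% inhibition at 20 µM here, with at most 30% in a related deaminase screen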;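 note: plate controls were A3A with DMSO for no effect and wells lacking A3A enzyme for full effect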
Target sequence (P31941 whole entry, looked up): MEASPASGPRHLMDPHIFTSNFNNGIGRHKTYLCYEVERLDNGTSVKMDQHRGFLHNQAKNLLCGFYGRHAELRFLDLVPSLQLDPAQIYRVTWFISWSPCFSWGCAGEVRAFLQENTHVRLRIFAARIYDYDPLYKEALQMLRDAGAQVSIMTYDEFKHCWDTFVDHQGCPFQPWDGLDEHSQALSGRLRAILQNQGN
rCAG RNA binder = molecules binding r(CAG) RNA repeats. r(CAG) RNA repeat, TO-PRO-1 dye displacement fluorescence. inhibition, % at 3 µM. 370,000 tested, 1.3% active;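 active = inhibition above the plate cutoff, the mean of all test compounds on that plate plus 3 SD, cut at about 35% in these data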;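 note: 0% = DMSO alone and 100% = 100 µM mitoxantrone as full dye displacement; higher means more dye released from RNA so lower well fluorescence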
APOBEC3G inh = APOBEC3G (human) deaminase inhibition | recombinant A3G, ssDNA deamination FAM/TAMRA fluorescence | inhibition, % at 20 µM | 330,000 tested, 0.28% active | AID 493012;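 active = inhibition of at least 40% at 20 µM, with no more than 30% in the related APOBEC3A deaminase screen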;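 note: plate controls were DMSO wells with A3G for no effect and wells lacking A3G enzyme for full effect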
aDG glyco act = alpha-DG glycosylation activation; Pro5-aDG cells, alpha-DG glycosylation AlphaScreen (IIH6); 0% Pro5, 100% B10-LARGE cell signal; 360,000 tested, 0.22% active; AID 624168; activation, % at 10 µM;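 active = activation of at least 8% versus controls, or a plate z-score of at least 8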;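 note: Pro5 are CHO cells carrying HIG-tagged alpha-DG that lacks glycosylation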
PHOSPHO1 inh = blocks human PHOSPHO1 phosphatase activity. Q8TCT1. inhibition, % at 13.3 µM. 290,000 tested, 1.1% active. recombinant PHOSPHO1, absorbance phosphatase assay; in the data active = inhibition above about 60%
rCAG binder conf = r(CAG) RNA repeat binding, confirmation; shares compounds with rCAG RNA binder; TO-PRO-1 dye displacement fluorescence; inhibition, % at 3 µM; 4,300 tested, 70% active; AID 652065;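 active = inhibition above a per-plate cutoff, the mean inhibition of sample wells plus 3 SD, cut at about 35% in these data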;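 note: loss of TO-PRO-1 fluorescence as compound displaces dye from 1x1 AA loop RNA; 0% = DMSO only wells and 100% = 100 µM mitoxantrone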
DNA CAG counter = counter-screen for rCAG RNA binders: DNA CAG dye complex inhibitors | d(CAG) DNA oligo TO-PRO-1 dye displacement, fluorescence | shares compounds with rCAG RNA binder | inhibition, % at 3 µM | 4,300 tested, 94% active;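 active = inhibition above its plate's cutoff, the mean test-well inhibition plus 3 SD, cut at about 4.8% in these data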;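 note: 0% = DNA dye mix with DMSO and 100% = 100 µM mitoxantrone; hits displace the dye from DNA and so lower well fluorescence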
dCAG dye DR = disrupts DNA CAG TO-PRO-1 complex in dose response; shares compounds with rCAG RNA binder; DNA CAG/GTC duplex TO-PRO-1 dye displacement fluorescence; IC50, µM; 250 tested, 20% active; AID 686960; in the data active = IC50 below about 10 µM
An asterisk follows results filed as active; i = inactive; . = not tested or not shown. Hits are enriched below; roughly 5.4% of the tested compounds scored in any of these assays.

SMILES	ALR inh	APOBEC3A inh	rCAG RNA binder	APOBEC3G inh	aDG glyco act	PHOSPHO1 inh	rCAG binder conf	DNA CAG counter	others
Cc1oc2c(C)c3oc(=O)c(CCC(=O)N4CCC(C(=O)NCCC(=O)O)(c5ccccc5)CC4)c(C)c3cc2c1C	6	0	35*	-5	0	22	58*	16*
CCOc1cc(/C=N/NC(=O)C(N)=O)cc(Br)c1O	91*	1	36*	-1	0	-17	1	0
CN(CCO)c1ccc2c(c1)Oc1ccccc1CN(Cc1cn(Cc3cccc(C(F)(F)F)c3)nn1)S2(=O)=O	.	.	3	.	.	.	.	.
CCc1nnc(NS(=O)(=O)c2ccc(NCc3cc(Cl)ccc3O)cc2)s1	32	0	65*	-2	0	19	46*	14*
COC(=O)[C@@H](NCc1ccc(OC)c(B(O)O)c1)C(C)C	.	.	1	.	0	.	.	.
N#Cc1c(-c2ccccc2)cc(-c2cccs2)nc1SCC(=O)O	99*	3	50*	4	0	-7	41*	17*
Cc1ccccc1/C=N/n1c(-c2cc(-c3ccccc3)n[nH]2)n[nH]c1=S	-8	-7	31	10	0	-15	.	.
Cc1ccc(CSC2=NCCN2C(=O)C2CC2)cc1	-5	-1	-6	1	0	-10	.	.
O=C(NC1=N[C@@]2(C=C3CCCCC3n3c(=O)n(-c4ccccc4)c(=O)n32)CN1Cc1ccccc1)c1ccccc1 (some centres not stated)	.	.	42*	.	.	.	38*	15*
COC(=O)[C@H](C)NC(=O)[C@H](CC(C)C)NC(=O)OC(C)(C)C	.	.	2	.	.	.	.	.
CCN(CC)Cc1c(C(=O)N/N=C/c2ccncc2)nnn1-c1nonc1N	-5	-1	-2	0	0	32	.	.
O=C(N/N=C/c1ccc(-c2ccc(Cl)c(C(=O)O)c2)o1)c1cc2c(ccc3ccccc32)o1	35	8	52*	-7	0	3	86*	61*
CC1(C)CC[C@]2(C(=O)O[C@@H]3OC(CO)[C@@H](O)[C@H](O)[C@H]3O)CC[C@]3(C)C(=CCC4[C@@]5(C)CC[C@H](O[C@@H]6OC(C(=O)O)[C@@H](O)[C@H](O)[C@H]6O)C(C)(C)C5CC[C@]43C)[C@@H]2C1 (some centres not stated)	5	-2	46*	3	0	.	45*	12*	dCAG dye DR=>30
CC(C)[C@H](NC(=O)OC(C)(C)C)C(=O)N1CCC(Oc2cccnc2)CC1	.	.	-2	.	.	.	.	.
Fc1ccc(-c2n[nH]c(=S)n2N=Cc2ccc(-c3ccccc3)cc2)cc1	.	.	44*	.	.	.	40*	16*
CCCCC(=O)Nc1nc(C)c(-c2csc(Nc3cc(Cl)ccc3OC)n2)s1	-2	-5	45*	-4	0	99*	23	13*
Cc1ccc(-n2c(O)c(/C=N/NC(=O)C3COc4ccccc4O3)c3ccccc3c2=O)cc1 (configuration not stated)	46	-1	82*	-4	0	1	75*	38*
Cc1ccc(N=C2C(=O)Nc3ccccc32)cc1	47	-3	0	-9	0	51	.	.
O=C(CCCC(=O)c1ccc(O)cc1)c1ccc(O)cc1	2	-8	0	-13	0	.	.	.
CCN=C1S/C(=C\c2ccc(OCC)c(OC)c2)C(=O)N1CC	-3	0	3	-2	0	-9	.	.
CC1(C)C(=O)Nc2ccccc2N1C(=O)COC(=O)c1cc(Cl)cc(Cl)c1	3	10	9	3	0	.	.	.
C=CCOc1ccc(/C=N/Nc2ccccn2)cc1OC	15	1	-1	-10	0	30	.	.
CNC(=S)Nc1cc(S(=O)(=O)Nc2cc(Cl)ccc2Cl)ccc1N1CCCC1	62	-2	37*	-7	0	25	43*	19*
